This is an account of results in the supplement of paper PMC6378613.

Compound in this test: Cc1ccc(-c2ccc3c(ccc4sc5c(c43)NC[C@@H](C)NC5=O)n2)cn1
The experiment in a line: kinase activity remaining relative to vehicle control; higher = less inhibition. The procedure:
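In vitro radiometric kinase profiling of the MK2 inhibitor PF-3644022 at 0.1, 1 and 10 µM against a panel of kinases (MRC International Centre for Kinase Profiling, Dundee). Read-out is % kinase activity remaining relative to the vehicle control, mean of n=2.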

UniProt Q9BXA7, sequence (Q9BXA7 whole entry, looked up): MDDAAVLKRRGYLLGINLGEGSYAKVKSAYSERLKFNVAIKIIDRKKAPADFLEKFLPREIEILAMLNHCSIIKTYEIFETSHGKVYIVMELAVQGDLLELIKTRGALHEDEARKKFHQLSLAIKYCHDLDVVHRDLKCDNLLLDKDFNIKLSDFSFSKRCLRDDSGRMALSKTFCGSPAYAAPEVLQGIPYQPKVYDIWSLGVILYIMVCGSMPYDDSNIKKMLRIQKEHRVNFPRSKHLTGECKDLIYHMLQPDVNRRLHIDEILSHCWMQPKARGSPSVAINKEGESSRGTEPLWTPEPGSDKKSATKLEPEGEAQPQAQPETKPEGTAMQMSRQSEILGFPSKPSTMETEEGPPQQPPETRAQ
UniProt Q86Z02, sequence (Q86Z02 whole entry, looked up): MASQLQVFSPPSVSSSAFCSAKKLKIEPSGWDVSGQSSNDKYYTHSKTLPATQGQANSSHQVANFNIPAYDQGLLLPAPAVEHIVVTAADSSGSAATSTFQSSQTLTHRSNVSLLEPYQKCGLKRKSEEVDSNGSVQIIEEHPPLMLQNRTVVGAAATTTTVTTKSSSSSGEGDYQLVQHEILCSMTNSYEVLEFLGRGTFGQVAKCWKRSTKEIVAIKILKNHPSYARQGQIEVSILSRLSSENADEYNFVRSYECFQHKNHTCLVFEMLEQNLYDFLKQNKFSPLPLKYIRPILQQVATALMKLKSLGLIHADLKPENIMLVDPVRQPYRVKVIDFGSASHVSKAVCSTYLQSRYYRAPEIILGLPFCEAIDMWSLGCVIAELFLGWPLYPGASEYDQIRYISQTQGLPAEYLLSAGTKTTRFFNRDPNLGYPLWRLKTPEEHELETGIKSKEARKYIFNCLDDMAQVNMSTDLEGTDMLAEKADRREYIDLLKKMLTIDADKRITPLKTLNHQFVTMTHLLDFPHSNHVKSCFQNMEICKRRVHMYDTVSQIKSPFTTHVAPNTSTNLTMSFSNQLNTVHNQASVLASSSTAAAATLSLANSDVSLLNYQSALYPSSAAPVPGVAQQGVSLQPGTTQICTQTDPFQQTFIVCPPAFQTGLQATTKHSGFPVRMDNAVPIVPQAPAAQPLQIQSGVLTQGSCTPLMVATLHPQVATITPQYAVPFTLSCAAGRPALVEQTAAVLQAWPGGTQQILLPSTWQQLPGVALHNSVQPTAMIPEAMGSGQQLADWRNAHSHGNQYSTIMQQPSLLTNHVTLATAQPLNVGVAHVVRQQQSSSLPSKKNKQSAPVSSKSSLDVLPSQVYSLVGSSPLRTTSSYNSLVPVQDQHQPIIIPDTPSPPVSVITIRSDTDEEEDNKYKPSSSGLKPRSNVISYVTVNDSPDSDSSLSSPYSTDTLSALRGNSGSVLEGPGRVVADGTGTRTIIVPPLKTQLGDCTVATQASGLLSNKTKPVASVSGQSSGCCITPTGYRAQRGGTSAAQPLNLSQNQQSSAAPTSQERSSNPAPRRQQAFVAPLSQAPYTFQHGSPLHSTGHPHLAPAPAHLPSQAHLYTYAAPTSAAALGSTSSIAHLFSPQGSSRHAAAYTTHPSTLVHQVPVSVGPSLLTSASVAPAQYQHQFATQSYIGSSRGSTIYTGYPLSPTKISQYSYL
UniProt P41240, sequence (P41240 whole entry, looked up): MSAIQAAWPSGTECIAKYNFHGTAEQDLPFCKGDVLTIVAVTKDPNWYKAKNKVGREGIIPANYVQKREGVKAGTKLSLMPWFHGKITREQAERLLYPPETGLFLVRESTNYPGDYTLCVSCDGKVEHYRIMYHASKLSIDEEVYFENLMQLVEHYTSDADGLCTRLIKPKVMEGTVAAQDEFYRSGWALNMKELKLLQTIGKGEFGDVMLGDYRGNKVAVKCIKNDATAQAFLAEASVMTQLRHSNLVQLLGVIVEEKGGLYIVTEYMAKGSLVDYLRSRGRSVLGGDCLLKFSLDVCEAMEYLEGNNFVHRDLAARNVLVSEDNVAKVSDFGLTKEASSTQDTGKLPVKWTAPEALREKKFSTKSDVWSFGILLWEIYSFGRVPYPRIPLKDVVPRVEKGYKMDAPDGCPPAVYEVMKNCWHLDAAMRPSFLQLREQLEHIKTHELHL
UniProt Q9UHD2, sequence (Q9UHD2 whole entry, looked up): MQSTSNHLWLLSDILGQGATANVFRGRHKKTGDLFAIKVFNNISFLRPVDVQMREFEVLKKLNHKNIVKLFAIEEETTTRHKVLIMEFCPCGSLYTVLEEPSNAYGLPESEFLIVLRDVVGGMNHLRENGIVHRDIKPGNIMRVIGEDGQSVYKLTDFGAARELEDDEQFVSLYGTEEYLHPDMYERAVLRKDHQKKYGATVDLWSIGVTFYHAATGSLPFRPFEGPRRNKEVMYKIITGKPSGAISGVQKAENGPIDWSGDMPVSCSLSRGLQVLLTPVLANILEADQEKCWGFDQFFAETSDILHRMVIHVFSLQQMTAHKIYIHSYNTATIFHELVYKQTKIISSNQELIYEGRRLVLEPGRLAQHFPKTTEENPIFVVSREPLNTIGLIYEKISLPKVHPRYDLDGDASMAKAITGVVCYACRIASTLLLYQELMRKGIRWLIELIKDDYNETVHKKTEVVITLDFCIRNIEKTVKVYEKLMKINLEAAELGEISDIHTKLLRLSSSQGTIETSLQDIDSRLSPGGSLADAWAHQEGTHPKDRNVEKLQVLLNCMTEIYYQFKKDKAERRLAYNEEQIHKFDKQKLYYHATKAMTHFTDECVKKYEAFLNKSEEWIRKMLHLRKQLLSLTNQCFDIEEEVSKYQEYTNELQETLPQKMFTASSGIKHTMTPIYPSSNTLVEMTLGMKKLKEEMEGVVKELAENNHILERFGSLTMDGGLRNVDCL
UniProt P33981, sequence (P33981 whole entry, looked up): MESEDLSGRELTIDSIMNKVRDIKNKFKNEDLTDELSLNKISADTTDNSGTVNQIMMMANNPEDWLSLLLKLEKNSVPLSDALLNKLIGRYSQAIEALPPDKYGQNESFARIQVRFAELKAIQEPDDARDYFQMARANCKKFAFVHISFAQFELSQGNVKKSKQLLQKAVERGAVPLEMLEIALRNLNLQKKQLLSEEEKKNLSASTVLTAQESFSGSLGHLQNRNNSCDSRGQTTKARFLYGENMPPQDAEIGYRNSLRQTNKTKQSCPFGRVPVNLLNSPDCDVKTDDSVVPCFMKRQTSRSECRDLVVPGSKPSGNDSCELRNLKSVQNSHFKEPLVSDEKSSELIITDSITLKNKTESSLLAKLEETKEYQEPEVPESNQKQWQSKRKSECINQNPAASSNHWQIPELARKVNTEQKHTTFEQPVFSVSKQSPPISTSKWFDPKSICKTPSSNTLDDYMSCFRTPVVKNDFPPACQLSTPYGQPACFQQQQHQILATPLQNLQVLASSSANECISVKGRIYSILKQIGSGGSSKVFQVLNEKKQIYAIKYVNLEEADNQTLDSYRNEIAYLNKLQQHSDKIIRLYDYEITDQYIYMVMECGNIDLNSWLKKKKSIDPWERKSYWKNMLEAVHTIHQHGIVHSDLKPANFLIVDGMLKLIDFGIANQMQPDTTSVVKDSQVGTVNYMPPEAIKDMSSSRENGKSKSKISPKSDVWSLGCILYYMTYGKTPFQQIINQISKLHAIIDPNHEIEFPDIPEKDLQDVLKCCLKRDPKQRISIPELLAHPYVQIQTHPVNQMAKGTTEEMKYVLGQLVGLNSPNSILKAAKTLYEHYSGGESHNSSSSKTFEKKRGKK
UniProt P00519, sequence (P00519 whole entry, looked up): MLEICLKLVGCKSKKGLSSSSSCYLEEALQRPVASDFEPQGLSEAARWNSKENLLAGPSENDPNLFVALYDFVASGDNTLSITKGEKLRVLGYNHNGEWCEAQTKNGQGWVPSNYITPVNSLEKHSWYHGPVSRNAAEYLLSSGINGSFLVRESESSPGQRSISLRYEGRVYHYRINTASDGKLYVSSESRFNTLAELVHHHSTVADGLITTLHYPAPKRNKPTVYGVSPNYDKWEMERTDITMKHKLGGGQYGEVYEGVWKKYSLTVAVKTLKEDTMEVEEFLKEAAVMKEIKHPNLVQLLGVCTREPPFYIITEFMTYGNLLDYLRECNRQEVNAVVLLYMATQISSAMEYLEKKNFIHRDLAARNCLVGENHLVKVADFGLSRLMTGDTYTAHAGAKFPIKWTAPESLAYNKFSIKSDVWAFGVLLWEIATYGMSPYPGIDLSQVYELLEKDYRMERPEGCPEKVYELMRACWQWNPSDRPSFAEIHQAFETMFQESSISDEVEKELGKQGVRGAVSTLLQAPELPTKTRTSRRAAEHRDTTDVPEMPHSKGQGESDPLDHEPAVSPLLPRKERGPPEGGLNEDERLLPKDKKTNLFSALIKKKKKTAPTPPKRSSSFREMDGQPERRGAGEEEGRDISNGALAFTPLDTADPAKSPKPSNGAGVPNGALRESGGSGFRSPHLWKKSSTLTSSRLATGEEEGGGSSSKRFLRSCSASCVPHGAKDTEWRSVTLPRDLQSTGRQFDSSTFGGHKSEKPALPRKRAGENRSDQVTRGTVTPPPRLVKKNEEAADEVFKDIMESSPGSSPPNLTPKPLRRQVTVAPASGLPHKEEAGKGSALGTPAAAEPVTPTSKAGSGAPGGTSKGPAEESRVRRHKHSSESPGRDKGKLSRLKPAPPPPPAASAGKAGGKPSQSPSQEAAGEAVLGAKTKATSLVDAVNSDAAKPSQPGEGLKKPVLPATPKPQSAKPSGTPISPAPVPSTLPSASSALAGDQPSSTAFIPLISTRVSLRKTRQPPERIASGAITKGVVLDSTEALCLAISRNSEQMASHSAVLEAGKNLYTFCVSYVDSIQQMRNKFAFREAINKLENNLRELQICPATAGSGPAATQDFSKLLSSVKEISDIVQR

Regarding ABL (UniProt P00519), the kinase activity remaining is, setting by setting: (inhibitor concentration 0.1 µM) 120%; (inhibitor concentration 1 µM) 113%; (inhibitor concentration 10 µM) 76%.

For EF2K, the kinase activity remaining by setting is: (inhibitor concentration 0.1 µM) 106%; (inhibitor concentration 1 µM) 97%; (inhibitor concentration 10 µM) 85%.

PRK2 (UniProt Q16513): the kinase activity remaining by setting is: (inhibitor concentration 0.1 µM) 108%; (inhibitor concentration 1 µM) 101%; (inhibitor concentration 10 µM) 81%.

Consider IRAK4 (UniProt Q9NWZ3), for which the kinase activity remaining is, setting by setting: (inhibitor concentration 0.1 µM) 94%; (inhibitor concentration 1 µM) 62%; (inhibitor concentration 10 µM) 24%.

Regarding CK2, the kinase activity remaining reads like this: (inhibitor concentration 0.1 µM) 100%; (inhibitor concentration 1 µM) 97%; (inhibitor concentration 10 µM) 93%.

On to HIPK1 (UniProt Q86Z02), for which the kinase activity remaining reads like this: (inhibitor concentration 0.1 µM) 111%; (inhibitor concentration 1 µM) 104%; (inhibitor concentration 10 µM) 130%.

Take ZAP70 (UniProt P43403): the kinase activity remaining (inhibitor concentration 0.1 µM) was found to be 93%, the kinase activity remaining (inhibitor concentration 1 µM) stood at 100% and the kinase activity remaining (inhibitor concentration 10 µM) amounted to 95%.

As to CSK (UniProt P41240), the kinase activity remaining (inhibitor concentration 0.1 µM) was 117%, the kinase activity remaining (inhibitor concentration 1 µM) is 111% and the kinase activity remaining (inhibitor concentration 10 µM) was determined as 106%.

S6K1: the kinase activity remaining (inhibitor concentration 0.1 µM) is 99%, the kinase activity remaining (inhibitor concentration 1 µM) was determined as 95% and the kinase activity remaining (inhibitor concentration 10 µM) is 80%.

For TTK (UniProt P33981), the kinase activity remaining by setting is: (inhibitor concentration 0.1 µM) 117%; (inhibitor concentration 1 µM) 101%; (inhibitor concentration 10 µM) 84%.

Consider PDGFRA (UniProt P16234), for which the kinase activity remaining reads like this: (inhibitor concentration 0.1 µM) 104%; (inhibitor concentration 1 µM) 108%; (inhibitor concentration 10 µM) 104%.

As for TSSK1 (UniProt Q9BXA7), the kinase activity remaining runs as follows: (inhibitor concentration 0.1 µM) 97%; (inhibitor concentration 1 µM) 85%; (inhibitor concentration 10 µM) 89%.

In the case of TBK1 (UniProt Q9UHD2), the kinase activity remaining (inhibitor concentration 0.1 µM) came to 110%, the kinase activity remaining (inhibitor concentration 1 µM) was 87% and the kinase activity remaining (inhibitor concentration 10 µM) stood at 96%.
